Bioassay records: PubChem, National Center for Advancing Translational Sciences (NCATS)
Compounds with a hit are over-represented: about 7.5% of the library has one in this group of screens.
Rab9 prom act: qHTS Assay for Rab9 Promoter Activators | Potency, µM (series often up to 9.22 µM), actives largely listed as activators | AID 485297, 2010 | Huh7 Rab9 promoter-luciferase reporter, luminescence, 24 h | 320,000 tested, 2.8% active; also: nearly all actives have a fitted effect of over 60% in size
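Stable Rab9-luc Huh7, 1500 cells/well, 2 h settle; cmpd in DMSO, 24 h, 37 °C/5% CO2; luciferase reagent 10 min RT; luminescence.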
KinaseGlo FLuc: Counterscreen for Luciferase (Kinase-Glo TM) Inhibition; Luciferin 4-monooxygenase (Photuris pensylvanica), Q27757; Kinase-Glo luciferase, ATP luminescence, 8 min; Potency, µM (titrated, usually from 38.3 µM), hits mostly inhibitors; 200,000 tested, 0.28% active; AID 1379, 2008; also: nearly all actives have a fitted effect of over 60% in size
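Compound is pinned into ATP-containing buffer (10 uM ATP, imidazole pH 7.2, 7 mM MgCl2). Kinase-Glo luciferase reagent is then added. Light output is recorded following an 8-min room-temperature incubation.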
ELG1 genotox: qHTS screen for small molecules that induce genotoxicity in human embryonic kidney (HEK293T) cells expressing luciferase-tagged ELG1; Potency, µM (titrated, usually from 46 µM), hits mostly activators; 330,000 tested, 1.3% active; HEK293T ELG1-luciferase reporter, luminescence, 16 h; AID 504466, 2011; also: nearly all actives have a fitted effect of over 60% in size
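Luminescence read-out: rising ELG1-luciferase signal, reflecting elevated ELG1 protein under genetic stress, flags genotoxic compounds. Cells were treated for 16 hr at 37 °C before ONE-Glo detection.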
SMN2 splice enh: qHTS Assay for Enhancers of SMN2 Splice Variant Expression; HEK293 SMN2-luciferase splicing reporter, luminescence, 30-36 h; 210,000 tested, 2.8% active; Potency, µM (doses to about 46.1 µM), hits mostly activators; also: nearly all actives have a fitted effect of over 55% in size
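HEK293 cells carry an SMN2 minigene-luciferase reporter in which exon 7 inclusion puts luciferase in frame. Cells were seeded at 2000 cells/well, attached for 10-12 hours, then exposed to compounds for 30-36 hours at 37C before ONE-Glo luminescence.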
NPC1 prom act: qHTS Assay for NPC1 Promoter Activators. 320,000 tested, 2.4% active. Potency, µM (series often up to 9.22 µM), hits mostly activators. Huh7 NPC1 promoter luciferase reporter, 24 h; also: nearly all actives have a fitted effect of over 60% in size
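Huh7 reporter cells (NPC1 promoter driving luciferase) are dosed with compound for 24 h at 37 °C, 5% CO2; luciferase detection reagent is then added and luminescence measured after 10 min at ambient temperature.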
FLuc counter: qHTS profiling assay for firefly luciferase inhibitor/activator using purifed enzyme and Km concentrations of substrates (counterscreen for miR-21 project) | Luciferin 4-monooxygenase (Photinus pyralis), P08659 | AID 588342, 2011 | 360,000 tested, 6.9% active | Potency, µM (series often up to 57.5 µM), actives largely listed as inhibitors | purified FLuc, Km substrates, luminescence inhibition; also: nearly all actives have a fitted effect of over 55% in size
Target sequence (P08659 whole entry, looked up): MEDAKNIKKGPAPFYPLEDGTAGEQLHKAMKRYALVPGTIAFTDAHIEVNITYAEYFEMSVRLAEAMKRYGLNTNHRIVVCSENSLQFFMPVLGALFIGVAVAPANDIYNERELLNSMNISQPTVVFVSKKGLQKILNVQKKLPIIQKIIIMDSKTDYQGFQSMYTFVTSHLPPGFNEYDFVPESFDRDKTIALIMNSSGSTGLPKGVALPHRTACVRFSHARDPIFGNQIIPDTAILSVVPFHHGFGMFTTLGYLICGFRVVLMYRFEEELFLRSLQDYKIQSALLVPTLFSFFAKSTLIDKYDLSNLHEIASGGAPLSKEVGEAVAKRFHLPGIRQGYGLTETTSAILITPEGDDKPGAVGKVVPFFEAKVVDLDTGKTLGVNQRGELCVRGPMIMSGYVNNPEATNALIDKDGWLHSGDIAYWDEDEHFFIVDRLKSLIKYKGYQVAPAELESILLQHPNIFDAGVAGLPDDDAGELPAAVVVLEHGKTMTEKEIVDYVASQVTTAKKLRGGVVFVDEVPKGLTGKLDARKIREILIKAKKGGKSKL
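Purified P. pyralis luciferase, 10 nM final, with Km-level 10 uM D-luciferin and 10 uM ATP in 50 mM Tris acetate pH 7.5, 10 mM Mg acetate, 0.01% Tween-20, 0.05% BSA; 6-point qHTS titration about 60 µM downward; luminescence read.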
A number is an active result; - = inactive; ? = inconclusive; . = no result shown; [ ] = remark or other dose. Calls follow the shape of the dose curve; as a rule, active = well fitted curve in the direction sought with a large enough effect; inconclusive = small, poorly fitted or top-dose-only effect, or another doubt; inactive = no such curve, though single readings can be large; an effect the other way counts as inactive or inconclusive.

SMILES	Rab9 prom act	KinaseGlo FLuc	ELG1 genotox	SMN2 splice enh	NPC1 prom act	FLuc counter
CC1CCCN(C(=O)CSc2nc3ccccc3o2)C1 (centres undefined)	3.16µM	-	?	-	2.51µM	16.9µM
O=C(Nc1cccc(N2CCCC2)c1)c1cccs1	-	-	-	-	-	16.9µM
CCOc1ccc(NC(=O)c2ccc(-c3csc(C)n3)cc2)cc1	-	.	-	.	-	-
Cn1c(SCc2ccccc2F)nnc1-c1cnccn1	3.16µM	.	?	.	?	?
Cc1nc(-c2ccc(C(=O)Nc3cccc(F)c3)cc2)cs1	?	.	?	.	0.089µM	0.27µM
COc1ccc(-c2nc3sc(CCNC(=O)c4ccc(C(C)(C)C)cc4)c(C)n3n2)cc1	.	.	.	.	.	4.8µM
CCc1ccc(S(=O)(=O)Nc2cccc(-c3ccc4nncn4n3)c2)s1	-	-	-	-	-	-
CCN(CC(=O)Nc1ccc(OC)cc1)C(=O)CSCC(=O)Nc1cc(C)on1	-	.	-	.	-	-
CC(C)[C@H](NC(=O)c1ccco1)C(=O)OCC(=O)c1ccc(Br)s1	.	.	-	.	.	.
O=C(COC(=O)CCC1CCCC1)Nc1ccc(F)cc1Cl	-	.	-	.	-	-
C=CCn1c(/N=C/c2ccc3c(c2)OCO3)nc2ccccc21	-	-	-	-	-	6.7µM
COc1cccc(Cn2c(C3CC3)nc3ccc(NC(=O)c4ccco4)cc3c2=O)c1	-	-	-	-	-	-
C=C(C)C1CC=C(C)/C(=N\NC(=S)Nc2ccc(C)cc2)C1 (centres undefined)	-	-	-	?	-	-
O=[N+]([O-])c1ccccc1S(=O)(=O)Nc1nc2ccccc2s1	-	.	-	.	-	-
O=C(c1ccc2c(c1)OCCO2)N(Cc1cccnc1)c1nc2c(F)cccc2s1	.	.	.	.	.	17µM
Cc1cc(C)cc(OCC(=O)Nc2cccc(-c3nc4ccccc4[nH]3)c2)c1	.	.	.	-	.	11µM
O=C(NC(=S)Nc1ccc(N2CCOCC2)cc1)c1cccc(Cl)c1	-	-	-	-	-	-
COc1ccc(CCNC(=O)c2ccc(Nc3nc4ccccc4n4nnnc34)cc2)cc1OC	.	.	.	-	.	-
O=C(c1cc2ncc(Br)cn2n1)N1CCN(C(=O)c2ccco2)CC1	-	-	-	-	-	-
CCn1c(C)nc2cc(C(=O)N/N=C(\C)c3ccccc3O)ccc21	?	-	-	?	?	13µM
C=CCc1cccc(/C=N/c2nc3ccccc3n2CC)c1O	-	-	-	-	-	-
Cc1sc(-n2c(C)cc(/C=C3\SC(=S)NC3=O)c2C)c(C#N)c1C	?	-	-	-	-	13µM
C=CCc1c(C)nc(-c2ccccc2)nc1Nc1ccccc1O	-	-	-	-	-	-
O=C(/C=C/c1ccccc1Cl)N1CCCN(C(=O)/C=C/c2ccccc2Cl)CC1	-	-	-	-	-	19µM
CC(N)CCCP(=O)(O)O (centres undefined)	.	.	.	-	.	.
SMILES	Rab9 prom act	KinaseGlo FLuc	ELG1 genotox	SMN2 splice enh	NPC1 prom act	FLuc counter
Cc1cc(N2CCN(C3CCCC3)CC2)n2ncc(-c3ccccc3)c2n1	-	-	?	-	-	?
NC(=O)c1c(NC(=O)c2cccnc2)sc2c1CCCCC2	2.51µM	.	?	.	2.24µM	1.69µM
Cc1ccccc1C(=O)Nc1c(C)nc2ccccn2c1=O	.	.	.	.	.	-
Cc1ccc(NC(=O)c2cc(-c3ccc4c(c3)OCO4)on2)cc1C	-	.	?	.	-	-
COC(=O)Cc1cc(=O)n(-c2ccccc2)[nH]1	-	-	-	-	-	-
CC(=O)Nc1cccc(-c2cc(C)c3cc4c(cc3n2)OCO4)c1	-	.	?	.	?	8.5µM
Cc1nc2cc(NC(=O)NCCC3=CCCCC3)ccc2o1	3.5µM	-	15µM	.	4µM	12µM
COc1ccc(C(=O)N(C)Cc2ccc(C)o2)cc1OC1CCN(C(C)=O)CC1	-	.	-	.	-	-
Cc1ccc(NC(=O)c2cccc(NC(=O)CCC(=O)O)c2)cc1C	-	-	-	-	-	8.5µM
COc1cc(C=C2C(=O)c3ccccc3C2=O)cc(OC)c1OC	-	-	?	-	-	?
O=S(=O)(c1ccc(-c2cc(C(F)(F)F)on2)s1)N1CCN(c2ccc(F)cc2)CC1	.	.	.	.	.	-
COc1ccc(CCNC(=O)CSc2cn(CCNC(=O)c3c(F)cccc3F)c3ccccc23)cc1OC	.	.	.	-	.	-
Cc1nc(-c2ccc(C(=O)Nc3ccc(F)cc3)cc2)cs1	?	?	21µM	-	?	0.76µM
COc1ccc(-n2nc(C(=O)c3cccs3)cc(-c3nc4ccccc4[nH]3)c2=N)cc1	-	-	23µM	?	-	-
COc1ccc2oc(C(=O)NCCC(C)C)c(C)c2c1	?	-	?	11.2µM	3.16µM	3.38µM
CCCOC(=O)CSc1ncnc2sc3c(c12)CCC(C)C3 (centres undefined)	.	.	.	-	.	8.5µM
CCC1=[N+](CC(=O)c2ccc(Br)cc2)CCn2c(C)ccc21	?	.	-	.	1.4µM	-
CN1C(=O)c2ccccc2Sc2ccc(NC(=O)COc3ccc(Cl)cc3)cc21	.	.	.	.	.	-
CN1CCc2nc(NC(=O)c3cccc(S(=O)(=O)N4CCc5ccccc54)c3)sc2C1	-	-	-	-	-	-
Clc1ccc(-c2nnc(SCc3ccon3)o2)c(Cl)c1	0.5µM	-	1.2µM	2.8µM	0.35µM	1.2µM
CC(C)(C)OC(=O)N1CCN(CCNC(=O)c2ccccc2)CC1	-	.	-	.	-	-
CCOC(=O)CNC(=O)c1cc(C)oc1C	-	-	-	?	-	-
CC(C)COc1ccc(C(=O)Nc2cc3nn(-c4ccccc4)nc3cc2Cl)cc1	.	.	.	-	.	-
CN1C(=O)C(C)(C)c2cc(S(=O)(=O)N3CCN(c4ccccc4F)CC3)ccc21	-	.	-	.	-	-
Cc1oc2ccc(OC(=O)c3cccs3)cc2c1C(=O)OC(C)C	-	-	-	-	-	-
SMILES	Rab9 prom act	KinaseGlo FLuc	ELG1 genotox	SMN2 splice enh	NPC1 prom act	FLuc counter
COc1ccc(S(=O)(=O)Nc2ccc(-c3ccc4nncn4n3)cc2)c(OC)c1	-	.	-	.	-	-
CCOc1ccc(NC(=O)COc2ccccc2)c([N+](=O)[O-])c1	3.5µM	-	?	?	?	3µM
CCC(=O)Nc1ccc(NC(=O)C23CC4CC(CC(C4)C2)C3)cn1	-	-	?	?	-	-
CCC(=O)Nc1ccc(NC(=O)c2cccc(OC)c2)nc1	2.2µM	-	?	11µM	?	11µM
Cc1cccc(NC(=O)CSc2nnc(-c3n[nH]c4ccccc34)o2)c1	-	-	-	?	-	-
O=[N+]([O-])c1ccc(N=Nc2c(O)[nH]c3ccc(F)cc23)cc1	?	.	?	.	2.8µM	-
